Experimental data reported in PubChem BioAssay (EPA / NIEHS).
The source made the active and inactive calls. How the source made its calls: active means hit-call score of the fitted dose curve at least 0.9, where 1 is the maximum; inactive means score below 0.9.

Tests used:
[1] = APR_HepG2_CellCycleArrest_24hr: Apredica 24-hour HepG2 Assay for Cell Cycle Arrest (AID 2282905); conditions: imaging, actives raise or lower the signal;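 further: cell cycle arrest scored as ratio of 2N to 4N nuclear DNA content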
Summary of the method: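 After 24 h exposure at 0.39–200 uM in 0.5% DMSO, fixed cells received Hoechst 33342 staining. Imaging quantified per-nucleus DNA content; gain or loss fitted against DMSO controls.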

[2] = APR_HepG2_NuclearSize_24hr: Apredica 24-hour HepG2 Assay for Nuclear Size (AID 2282907); conditions: high-content imaging, actives raise or lower the signal
Summary of the method: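 Nuclear size from Hoechst 33342-stained, formaldehyde-fixed HepG2 nuclei imaged by high-content microscopy, after 24 h dosing at ten concentrations from 0.39 to 200 uM in 0.5% DMSO; gain or loss relative to DMSO baseline.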

[3] = APR_HepG2_CellLoss_24hr: Apredica 24-hour HepG2 Assay for Cell Loss (AID 2282908); conditions: high-content imaging;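 on AC50: fit in both directions so a hit may be cell loss or gain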
Summary of the method: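 Nuclei stained with Hoechst 33342 after formaldehyde fixation (3.7%) were imaged at 20x to count cells. Exposure lasted 24 hr, at ten concentrations from 0.39 to 200 uM in duplicate, with 0.5% v/v DMSO. Fit bidirectional, relative to DMSO.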

[4] = APR_HepG2_MicrotubuleCSK_24hr: Apredica 24-hour HepG2 Assay for Microtubule CSK Stabilty (AID 2282909); conditions: HepG2 microtubule cytoskeleton imaging, actives raise or lower the signal
Summary of the method: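 Fixed HepG2 cells were stained for alpha-tubulin and imaged after 24 hr exposure to ten concentrations spanning 0.39–200 uM in 0.5% DMSO. Signal change was fitted in both directions relative to DMSO; taxol was the positive control.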

[5] = APR_HepG2_MitoticArrest_24hr: Apredica 24-hour HepG2 Assay for Mitotic Arrest (AID 2282910); conditions: high-content imaging, actives raise or lower the signal
Summary of the method: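 High-content imaging of fixed HepG2 cells labeled with Hoechst 33342 and anti-phospho-histone H3, after 24 h treatment. Ten concentrations 0.39 to 200 uM in duplicate, final DMSO 0.5%; changes fitted both directions relative to DMSO.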

[6] = APR_HepG2_MitoMembPot_24hr: Apredica 24-hour HepG2 Assay for Mitochondrial Membrane Potential (AID 2282911); conditions: imaging, actives raise or lower the signal
Summary of the method: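 HepG2 cells exposed 24 h to 0.39–200 uM compounds in duplicate, 0.5% v/v DMSO final. MitoTracker Red CMXRos 250 nM loaded 30 min before formaldehyde fixation; high-content imaging at 20x, bidirectional fit versus DMSO.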

[7] = APR_HepG2_MitoMass_24hr: Apredica 24-hour HepG2 Assay for Mitochondrial Mass (AID 2282912); conditions: high-content imaging, actives raise or lower the signal
Summary of the method: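 Endpoint is MitoTracker Red CMXRos (250 nM, 30 min, pre-fixation) intensity from 20x high-content imaging, nuclei located by Hoechst. Human HepG2 cells received ten concentrations from 0.39 to 200 uM in 0.5% DMSO for 24 hr, duplicate wells. Bidirectional fit relative to DMSO.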

[8] = APR_HepG2_p53Act_24hr: Apredica 24-hour HepG2 Assay for p53 Activation (AID 2282913); conditions: high-content imaging, actives raise or lower the signal;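 further: p53 protein immunofluorescence averaged per cell in HepG2 with Hoechst nuclei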
Summary of the method: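 HepG2 cells exposed 24 h to compounds at 0.39–200 uM in duplicate, 0.5% v/v DMSO final; fixed, permeabilized, stained with anti-p53 antibody and Hoechst 33342; fluorescence imaging; bidirectional curve fit versus DMSO.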

[9] = APR_HepG2_CellCycleArrest_72hr: Apredica 72-hour HepG2 Assay for Cell Cycle Arrest (AID 2282914); conditions: high-content imaging, actives raise or lower the signal
Summary of the method: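 HepG2 cells exposed 72 h in duplicate to 0.39–200 uM compound, 0.5% DMSO final. Formaldehyde-fixed, Hoechst 33342-stained nuclei imaged at 20x, six fields per well; DNA content per valid cell quantified by cell-cycle image analysis, bidirectional fit versus DMSO.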

[10] = APR_HepG2_CellLoss_72hr: Apredica 72-hour HepG2 Assay for Cell Loss (AID 2282915); conditions: high-content imaging
Summary of the method: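 Cell number comes from Hoechst 33342-labelled nuclei, imaged at 20x after 3.7% formaldehyde fixation. Dosing was 0.39–200 uM, ten concentrations in duplicate, 0.5% DMSO final, for 72 h. Bidirectional fit relative to DMSO baseline.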

Measured: AC50

CCCCCCCCN(C)CCCCCCCC
inactive: all assays above

CN(C[C@@H](CC[N+]12CCC(C3CCCCC3)(CC1)CC2)c1ccc(Cl)c(Cl)c1)C(=O)c1cc(C(F)(F)F)cc(C(F)(F)F)c1
active: [3] 13.1 µM | [4] 34.3 µM | [5] 33.4 µM | [6] 1.27 µM | [7] 100 µM | [8] 18.3 µM | [10] 24.9 µM
inactive: [1] | [2] | [9]

O=C(Nc1ccc(Cl)cc1)Nc1ccc(Cl)c(Cl)c1
active: [1] 7.09 µM | [3] 4.01 µM | [6] 13.8 µM | [8] 3.93 µM | [9] 16.6 µM | [10] 5.54 µM
inactive: [2] | [4] | [5]

OC12N=C(c3ccccc3)SC1Cc1cc(Cl)ccc12 (stereo unspecified)
active: [10] 67.5 µM
not listed: [7]
inactive: all other assays above

CCCCCCCCCC(=O)O
not listed: [7]
inactive: all other assays above

CC(C)(C)c1cc(/C=C2\SC(N)=NC2=O)cc(C(C)(C)C)c1O
active: [1] 64.9 µM | [3] 53.1 µM | [4] 29.5 µM | [5] 52.3 µM | [8] 61.7 µM | [10] 32.4 µM
inactive: [2] | [6] | [9]

COc1cc(C(=O)NC2CCN(C)CC2)ccc1Nc1ncc2c(n1)N(C1CCCC1)CC(F)(F)C(=O)N2C
not listed: [7]
inactive: all other assays above

Oc1ccc2ccccc2c1
not listed: [7]
inactive: all other assays above

O=CCCCC=O
not listed: [7]
inactive: all other assays above

C[C@]12CC[C@@H]3c4ccc(O)cc4CC[C@H]3[C@@H]1CCC2=O
not listed: [7] | [8]
inactive: all other assays above

Oc1ccccc1
not listed: [7]
inactive: all other assays above

O=C=NCCCCCCN=C=O
not listed: [7]
inactive: all other assays above

CC/C(=C(/CC)c1ccc(O)cc1)c1ccc(O)cc1
inactive: [2] | [4] | [6]
active: [1] 20.9 µM | [3] 90.9 µM | [5] 50 µM | [8] 33.8 µM | [9] 31.3 µM | [10] 79.5 µM

COc1ccc2cc(S(=O)(=O)N[C@H](CC(=O)N[C@H](Cc3ccc(CN4[C@H](C)CCC[C@@H]4C)cc3)C(=O)N(C)C(C)C)c3ccc4c(c3)OCO4)ccc2c1
active: [2] 28.7 µM | [3] 39.6 µM | [4] 7.6 µM | [5] 16 µM | [8] 20.4 µM | [10] 25.3 µM
inactive: [1] | [6] | [9]

O=C1c2ccccc2C(=O)N1CCc1noc(-c2ccc(CN3CCCCCC3)s2)n1
not listed: [7]
inactive: all other assays above

O=C(O)c1ccccc1-n1cc(C(=O)O)c(=O)c2cc(Nc3c(F)cc(F)cc3Cl)c(Cl)cc21
not listed: [7]
inactive: all other assays above

Cc1cccc2ccccc12
not listed: [7]
inactive: all other assays above

COc1cccc([C@H](O)C2CCN(CCc3ccc(F)cc3)CC2)c1OC
active: [1] 75.2 µM | [10] 105 µM
not listed: [7]
inactive: all other assays above

CC(=O)N1CCN(c2ccc(OC[C@H]3CO[C@](Cn4ccnc4)(c4ccc(Cl)cc4Cl)O3)cc2)CC1
active: [3] 28.6 µM | [4] 103 µM | [6] 118 µM | [10] 23.5 µM
not listed: [7]
inactive: all other assays above

CC1=CC(=O)/C(=C(/C)O)C(=O)O1
not listed: [7]
inactive: all other assays above

Cc1ncc(CO)c(CO)c1O
not listed: [7]
inactive: all other assays above

CCN(CC)C(=O)c1cc(S(=O)(=O)Cc2ccccc2)c(N2CCC(c3ccccc3)CC2)cc1N(CC)CCN(C)C
inactive: [2] | [6]
active: [1] 75.9 µM | [3] 5.48 µM | [4] 11.1 µM | [5] 1.59 µM | [8] 18.6 µM | [9] 3.21 µM | [10] 2.54 µM

O=C(O)Cc1cc(I)c(Oc2ccc(O)c(I)c2)c(I)c1
not listed: [7]
inactive: all other assays above

CC(C)(c1cc(Br)c(O)c(Br)c1)c1cc(Br)c(O)c(Br)c1
inactive: [2] | [4] | [8]
active: [1] 77 µM | [3] 92.1 µM | [5] 96.3 µM | [6] 66.1 µM | [9] 82.9 µM | [10] 56.7 µM

CCCCCCCCOc1ccc(C(=O)c2ccccc2)c(O)c1
active: [1] 103 µM | [9] 164 µM | [10] 91.6 µM
not listed: [7]
inactive: all other assays above

CCCCCCCC[Si](OCC)(OCC)OCC
active: [3] 118 µM | [6] 29.8 µM | [9] 0.03 µM | [10] 34 µM
not listed: [7]
inactive: all other assays above

c1ccc(C[n+]2cccc3ccccc32)cc1
active: [1] 178 µM | [3] 115 µM | [4] 100 µM | [6] 32.8 µM | [9] 36.8 µM | [10] 54.8 µM
inactive: [2] | [5] | [8]

CCOC(=O)O[C@H](C)OC(=O)c1ccc2c(c1)cc(C(=O)NC1CCN(C(C)C)CC1)n2Cc1cc(-c2ccc(Cl)s2)on1
active: [1] 94.5 µM | [3] 9.26 µM | [4] 25 µM | [5] 10.1 µM | [6] 44.4 µM | [8] 94.5 µM | [10] 8.32 µM
inactive: [2] | [9]

CN(C)C(=O)C1(N2CCCCC2)CCN(CC[C@@]2(c3ccc(Cl)c(Cl)c3)CN(C(=O)c3ccccc3)CCO2)CC1
active: [2] 20.9 µM | [3] 15.7 µM | [4] 65.2 µM | [5] 13.1 µM | [8] 22.9 µM | [9] 67.3 µM | [10] 11.4 µM
inactive: [1] | [6]

CCCC(=O)OCCC(C)C
not listed: [7]
inactive: all other assays above

CCCCCCCCCCCC[N+](C)(C)C
inactive: [2] | [4] | [6] | [9]
active: [1] 59 µM | [3] 75.6 µM | [5] 50.2 µM | [8] 49.5 µM | [10] 41.7 µM

C[C@]12CC[C@@H]3c4ccc(O)cc4CC[C@H]3[C@@H]1CC[C@H]2O
inactive: [1]
active: [2] 105 µM | [3] 68.1 µM | [4] 100 µM | [5] 97.1 µM | [6] 16.8 µM | [8] 54.6 µM | [9] 173 µM | [10] 75.6 µM

Cc1oc2c(NC(=O)c3c(Cl)cccc3Cl)cccc2c1C(C)(C)O
not listed: [7]
inactive: all other assays above

Clc1cc(Cl)c2c(c1)N=C1CCCCCN1C2
active: [6] 0.0248 µM
not listed: [7]
inactive: all other assays above

Cc1occc1C(=O)Nc1ccc(C(=O)N2CCC(F)(F)/C(=C\C(=O)N3CCC(N4CCCCC4)CC3)c3ccccc32)cc1
active: [1] 34.9 µM | [3] 16.2 µM | [10] 12.3 µM
not listed: [7]
inactive: all other assays above

CCCCCCCCCCCCO
not listed: [7]
inactive: all other assays above

O=C(OCCCCCCOC(=O)c1ccccc1)c1ccccc1
not listed: [7]
inactive: all other assays above

O=C(O)c1ccccc1C(=O)OCc1ccccc1
not listed: [7]
inactive: all other assays above

CC(C)(C)c1csc(-c2cc3cc(OCc4ccccc4CC(=O)O)ccc3o2)n1
not listed: [7]
inactive: all other assays above

CCCOC(=O)c1cc(O)c(O)c(O)c1
active: [8] 38.1 µM | [9] 46.2 µM | [10] 8.44 µM
not listed: [7]
inactive: all other assays above
